Compound activity from PubChem BioAssay.
Only some compounds are listed: those with a hit (about 15% of all), similar ones and a draw of the others.
RORg inh: blocks mouse ROR gamma transcriptional activity. P51450. Drosophila S2 Gal4-RORgamma UAS-luciferase reporter, 20 h. Potency, µM (doses to about 53.6 µM), inactives show top-dose activity change, negative = inhibition, most hits filed as inhibitors. 5.4% of 310,000 active. AID 2551; further: nearly all actives have a fitted effect of over 60% in size
Target sequence (P51450 whole entry, looked up, the tested form may be a part): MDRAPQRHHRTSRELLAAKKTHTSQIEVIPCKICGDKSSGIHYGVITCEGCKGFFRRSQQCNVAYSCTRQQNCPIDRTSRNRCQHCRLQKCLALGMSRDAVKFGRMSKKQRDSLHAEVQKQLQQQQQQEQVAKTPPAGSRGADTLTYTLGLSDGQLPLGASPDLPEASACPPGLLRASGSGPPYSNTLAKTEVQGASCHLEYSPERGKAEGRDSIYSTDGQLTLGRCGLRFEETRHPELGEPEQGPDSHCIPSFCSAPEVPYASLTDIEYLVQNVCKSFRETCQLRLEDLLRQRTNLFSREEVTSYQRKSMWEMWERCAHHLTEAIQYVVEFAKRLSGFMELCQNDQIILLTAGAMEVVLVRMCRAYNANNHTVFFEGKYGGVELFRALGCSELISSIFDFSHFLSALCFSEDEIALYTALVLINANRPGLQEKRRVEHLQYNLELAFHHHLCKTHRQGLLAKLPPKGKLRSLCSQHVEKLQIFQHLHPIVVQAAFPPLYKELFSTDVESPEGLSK
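In this cell-based reporter format, copper sulfate (700 uM final) drives Gal4–ROR gamma fusion expression from a metallothionein promoter in Drosophila Schneider cells; compounds preincubated 1 hr, reporter read after 20 hr at ambient temperature.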
ALOX12 inh: ALOX12 (human) lipoxygenase inhibition; P18054; purified 12hLO, xylenol orange hydroperoxide absorbance; Potency, µM (series often up to 108 µM), for the others: at the highest dose activity change, negative = inhibition, actives largely listed as inhibitors; 1.1% of 580,000 active; AID 1671190
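Purified human 12hLO at 150 nM in 25 mM Hepes, 0.01% Triton X-100, pH 7.0, preincubated 15 min at room temperature with compound. Reaction started with 40 uM arachidonic acid, 30 min at room temperature. Hydroperoxide measured by Fe-xylenol orange, 573/405 nm absorbance ratio.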
TDP1 cell noCPT: qHTS for Inhibitors of human tyrosyl-DNA phosphodiesterase 1 (TDP1): qHTS in cells in absence of CPT. Potency, µM (doses to about 46.2 µM), without a hit: top-dose activity change, negative = growth inhibition, actives largely listed as inhibitors. AID 686978, 2013. 15% of 420,000 active. DT40 Tdp1-/- hTDP1 cells, no CPT, ATP luminescence, 48 h; further: nearly all actives have a fitted effect of over 55% in size
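Chicken DT40 Tdp1-/- cells stably complemented with human TDP1 were seeded at 400 cells/well with DMSO in place of 20 nM camptothecin. After compound pinning, cells grew at least 48 hr at 37 °C; viability read by CellTiter-Glo luminescence.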
ELG1 repair inh: inhibitors of ELG1-dependent DNA repair in HEK293T cells. HEK293T ELG1-luciferase reporter, luminescence, 16 h; DNA damage induced by 5-fluorouridine. Potency, µM (doses to about 46.1 µM), without a hit: at the highest dose activity change, negative = inhibition, actives largely listed as inhibitors. 2.3% of 330,000 active. AID 504467; further: nearly all actives have a fitted effect of over 55% in size
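DMSO vehicle served as the neutral condition. Each well held 2,000 cells given 5-fluorouridine plus compound; after 16 hr at 37 °C/5% CO2, ONE-Glo was added and luciferase measured 30 min later.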
DT40 TDP1 CPT: growth inhibition of DT40 Tdp1-/-;hTDP1 cells with camptothecin (screen for TDP1 inhibitors); AID 686979; Potency, µM (top dose mostly 46.2 µM), for the others: at the highest dose activity change, negative = growth inhibition, most hits filed as inhibitors; 12% of 420,000 active; chicken DT40 Tdp1-/-;hTDP1 cells + 20 nM CPT, ATP luminescence, 48 h; further: nearly all actives have a fitted effect of over 55% in size
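Chicken DT40 Tdp1-/- cells complemented with human TDP1, 400 cells/well, exposed to compounds plus 20 nM camptothecin for at least 48 h at 37 C; viability read as ATP content by CellTiter-Glo luminescence.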
VP16 counter: counter-screen for ROR gamma inhibitors: Gal4-VP16 reporter | Drosophila S2 Gal4-VP16 UAS-luciferase, luminescence, 20 h | Potency, µM (series often up to 53.6 µM), for the others: at the highest dose activity, negative = inhibition, actives largely listed as inhibitors | 3.5% of 310,000 active;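 further: Gal4-VP16 expression switched on by copper sulfate through the metallothionein promoter; nearly all actives have a fitted effect of over 50% in size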
An asterisk follows results filed as active; i = inactive; ? = inconclusive; nt = not tested or not shown; [ ] = dose if it differs, or a comment. The call rests on the fitted dose curve; in most records, active means well fitted curve in the direction sought with a large enough effect; inconclusive means small, poorly fitted or top-dose-only effect, or another doubt; inactive means no such curve, though single readings can be large; an effect the other way counts as inactive or inconclusive. On the % scale 0 is the no-effect control and ±100 the full control effect; potency means the concentration at half of the fitted maximal effect.

SMILES	RORg inh	ALOX12 inh	TDP1 cell noCPT	ELG1 repair inh	DT40 TDP1 CPT	VP16 counter
NC(COCc1ccccc1)c1csc(Nc2ccc(S(N)(=O)=O)cc2)n1 (configuration not stated)	nt	24%	?	nt	?	nt
CCCNC(=O)C(C)NC(=O)C1CCN(c2nc3ccccc3o2)CC1 (configuration not stated)	nt	55%	nt	nt	nt	nt
Cc1cc2c(NC(=O)Nc3ccccc3)cccc2nn1	-5%	35%	?	?	-23%	-6%
CCOC(=O)Cc1csc(NC(=O)c2ccc(NC(C)=O)cc2)n1	?	13%	-9%	12%	-13%	?
COc1ccc(-c2cn3cccnc3n2)cc1NC(=O)c1cc(OC)c(OC)c(OC)c1	-2%	2%	?	8.2µM*	-29%	0%
O=[S+]([O-])(c1ccccc1)N1CC2(COCCN(c3nccc(C(F)(F)F)n3)C2)C1	nt	-12%[176 µM]	nt	nt	nt	nt
Cc1cccc(Cn2c(=O)n(CC3CCC(C(=O)N4CCOCC4)CC3)c(=O)c3sccc32)c1 (configuration not stated)	nt	-16%	18µM*	nt	23µM*	nt
Cc1cccc(C(=O)N2CCC(=O)N([C@H](COCc3cccc(C(F)(F)F)c3)Cc3ccccc3)CC2)c1	3%[40.7 µM]	?	16µM*	nt	?	2%[40.7 µM]
COCCn1c(=O)[nH]c2cc(C(=O)N3CCN(c4cccc(C)c4C)CC3)ccc2c1=O	37%	-12%	21µM*	-11%	15µM*	-2%
Cc1ccc(CC2(c3ccccc3)NC(=O)NC2=O)cc1 (configuration not stated)	nt	-13%	?	nt	-10%	nt
O=C(NNc1ncccc1Cl)c1c(Cl)cccc1Cl	4µM*	13%	?	0%	?	14µM*
COc1cccc(C(C)(O)c2nc(-c3ccccc3OC)cs2)c1 (configuration not stated)	nt	6%	-93%	nt	?	nt
CCOC(=O)c1cc(-c2ccccc2)sc1NC(=O)COC(=O)c1cccc(S(N)(=O)=O)c1	?	0%	10µM*	8%	?	-29%
CN1CCC(N(C)C(=S)NC(=O)c2cc(-c3cccc(Br)c3)nc3ccccc23)CC1	0.25µM*	?	18µM*	-3%	?	0.89µM*
Cc1cc(Br)ccc1NC(=O)CC1CC2CCC1C2 (configuration not stated)	nt	25%	nt	nt	nt	nt
O=C(CCCn1c(=O)c2sccc2n(Cc2c(F)cccc2Cl)c1=O)NCc1ccccc1	nt	1%	16µM*	nt	?	nt
Cc1cccc(NCCNc2cccc(C)c2)c1	15%	-1%	-27%	11%	2%	5%
COc1cccc(NC(=S)/C(=C(\[O-])c2ccc(C)c([N+](=O)[O-])c2)[n+]2ccccc2)c1	0%	0%	-25%	?	-23%	?
CCOc1ccc(CCNc2nc3ccccc3n3cnnc23)cc1OCC	17%	12%	18µM*	21µM*	?	-14%
CC(=O)N1CCCC2(COc3ccccc3S(=O)(=O)N2)C1 (configuration not stated)	nt	-2%[6.33 µM]	nt	nt	nt	nt
CCn1ncc(N2CCC(NC(=O)Cc3cccc(F)c3)CC2)cc1=O	nt	38%	nt	nt	nt	nt
CCCCC(=O)O[C@]1(C(=O)CO)[C@@H](C)C[C@H]2[C@@H]3CCC4=CC(=O)C=C[C@]4(C)[C@@]3(F)[C@@H](O)C[C@@]21C	nt	-2%[57.4 µM]	nt	nt	nt	nt
COC(=O)N/N=C/c1sc(N2CCCCC2)nc1-c1cccs1	10µM*	-2%	6%	-21%	1%	0.79µM*
Cc1cc2nc3n(c(=O)c2n1CC(=O)N1CCCc2ccccc21)CCCCC3	nt	12%	nt	nt	nt	nt
Cc1cccc(NC(=S)N/C(=N/S(=O)(=O)c2ccccc2)c2ccccc2)c1	?	?	?	?	-2%	?
SMILES	RORg inh	ALOX12 inh	TDP1 cell noCPT	ELG1 repair inh	DT40 TDP1 CPT	VP16 counter
COc1ccccc1-n1c(CNC(=O)c2cccs2)n[nH]c1=S	-23%	-8%	5%	-2%	4%	4%
O=C(c1nc(-c2cccc(C(F)(F)F)c2)c2cnccn12)N1CCN(c2ncccn2)CC1	nt	-3%	nt	nt	nt	nt
Cn1c(=O)n(C)c2cc(NS(=O)(=O)c3ccccc3)c(NCc3ccccc3)cc21	nt	7%	?	nt	15µM*	nt
Clc1ccc2c(NN=C3CCCC3)ccnc2c1	nt	7.9µM*	nt	nt	nt	nt
Cc1ccsc1-c1nc(CSCC(=O)N2CCN(c3ccccc3)CC2)c(C)o1	-4%	4%	?	?	15µM*	5%
CCN(C(=O)C(C)N(C)CC(=O)Nc1cccc(F)c1)C1CCCCC1 (configuration not stated)	nt	-16%	nt	nt	nt	nt
CC(O)(c1cccc(F)c1)c1nc(-c2ccncc2)cs1 (configuration not stated)	nt	6%	18µM*	nt	15µM*	nt
O=S(=O)(NCCc1coc(-c2ccccc2)n1)c1ccc2ccccc2c1	nt	-24%	nt	nt	nt	nt
Cc1ccc(C)c(OCCCCN2CCNCC2)c1C	22%	1%	6.5µM*	7%	15µM*	2%
COC(=O)C1=C(C)N(Cc2ccc(C)cc2)C(=O)/C1=C\c1cc(OC)c(OC)c(OC)c1	9%	?	21µM*	?	?	?
CC(=O)Nc1cccc(-c2ccnc3c2CC(C)(C(=O)Nc2ccc(Cl)c(C(F)(F)F)c2)O3)c1 (configuration not stated)	nt	-5%	13µM*	nt	10µM*	nt
COC1=NS(=O)(=O)c2ccccc21	-9%	-19%	-3%	15%	3%	?
Cc1cccc(-n2c(-c3ccco3)nc3c(cnn3-c3ccccc3C)c2=O)c1	nt	?	?	nt	21µM*	nt
COC(=O)[C@@]1(Sc2ccc(C)cc2)CC(=O)N(c2ccccc2)[C@@H]1c1ccccc1	nt	?	18µM*	nt	18µM*	nt
CN(/N=C/c1ccc(N(C)C)cc1)C1=NS(=O)(=O)c2ccccc21	-8%	-22%	?	-3%	4.1µM*	-14%
O=C1N=C(N2CCC(Cc3ccccc3)CC2)S/C1=C/c1cn[nH]c1-c1ccccc1	31%	0%	16µM*	?	?	-10%
Cc1ccc(C)n1-c1nnc(N2CCCC(C(=O)NCc3ccccc3)C2)s1 (configuration not stated)	nt	-13%	?	nt	?	nt
O=C(Nc1nnc(-c2ccc3c(c2)OCCO3)o1)c1ccc(Cc2ccccc2)cc1	5.6µM*	4%	?	-11%	?	7.1µM*
Cc1ccc(-c2nn(C(C)(C)C)c3ncnc(NS(=O)(=O)c4ccc([N+](=O)[O-])cc4)c23)cc1	13µM*	-28%	18µM*	?	21µM*	-22%
COc1ccccc1-c1nn2c(-c3ccccc3Cl)nnc2s1	-16%	nt	nt	9%	nt	2%
O=C(c1cc2cc(F)ccc2[nH]1)N1CCN(c2cccc(Cl)c2)CC1	8%	0%	-18%	3%	8%	10%
Cc1cc(C(F)(F)F)nn1CC(=O)NCCn1c(C)cnc1C1CCC1	nt	47%	nt	nt	nt	nt
S=c1[nH]ncn1/N=C/c1ccco1	nt	?	-5%	nt	0%	nt
